Reference: PubChem BioAssay
Calls of active or inactive are those of the source. No rule for the calls is given here.

target: Pantothenate synthetase (Mycobacterium tuberculosis (strain ATCC 25618 / H37Rv)) (UniProt P9WIL5); test: Recombinant Mtb pantothenate synthetase (PanC) inhibitors, coupled enzyme, confirmatory (AID 375); conditions: coupled enzyme assay; at 10 µM, hits give high values;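 also: 0% = full reaction with vehicle and 100% = no enzyme background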
Sequence (P9WIL5 whole entry, looked up): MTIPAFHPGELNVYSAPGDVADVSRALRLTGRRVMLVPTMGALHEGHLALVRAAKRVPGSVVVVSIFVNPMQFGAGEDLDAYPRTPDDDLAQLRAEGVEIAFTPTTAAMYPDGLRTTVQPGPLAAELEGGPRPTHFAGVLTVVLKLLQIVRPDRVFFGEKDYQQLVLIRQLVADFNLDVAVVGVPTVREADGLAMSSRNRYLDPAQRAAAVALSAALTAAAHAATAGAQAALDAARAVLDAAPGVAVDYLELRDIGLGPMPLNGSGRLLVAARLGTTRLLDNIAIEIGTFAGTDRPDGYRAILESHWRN

Question: Which inhibition does the source give for `CCC[C@@H]1C[C@@H](C(=O)N[C@H]([C@@H](C)O)[C@H]2O[C@H](SC)[C@H](O)[C@@H](O)C2O)N(C)C1` (some centres undefined) here?
Answer: 0% (inactive)

Question: With `CCC(C)(C)n1nnnc1C(c1ccc(OC)c(OC)c1)N1CCN(c2ccccc2)CC1` (centres undefined) as the compound, how does the inhibition read?
Answer: 0% (inactive)

Question: With `CC(=O)C1=C(NC(=O)c2ccccc2F)C[C@@H]2[C@H]1C2(C)C` as the compound, how does the inhibition read?
Answer: 0% (inactive)

Question: How did the inhibition turn out when `CCN1C(=O)CC(C(=O)Nc2ccc(F)cc2)SC1=Nc1ccc2c(c1)OCO2` (centres undefined) was run?
Answer: 6% (inactive)

Question: With `CCn1c2ccccc2c2cc(NC(=O)Cc3ccc(S(=O)(=O)N4CCOCC4)s3)ccc21` as the compound, how does the inhibition read?
Answer: 0% (inactive)

Question: How did the inhibition turn out when `CC(Oc1ccccc1)C(=O)N1CCCc2ccccc21` (centres undefined) was run?
Answer: 0% (inactive)

Question: `O=C(Oc1ccccc1)c1cccc(COC(=O)c2cnccn2)c1` was tested. Which inhibition did it give?
Answer: 5% (inactive)

Question: For `Cc1cccc(N2CCN(C(=O)C3CCCN(S(=O)(=O)c4cnc[nH]4)C3)CC2C)c1` (centres undefined), which inhibition is on record?
Answer: 0% (inactive)

Question: For `CCn1c(C(Cc2ccccc2)NC(=O)COC)nc2ccccc21` (centres undefined), which inhibition is on record?
Answer: 0% (inactive)

Question: Which inhibition does the source give for `O=C(Nc1nc(-c2cccs2)cs1)c1cccc(S(=O)(=O)N2CCCCC2)c1` here?
Answer: 0% (inactive)

Question: `COC(=O)c1ccc(CSc2nc(-c3ccc(OC)cc3)nc3c2c(=O)n(C)c(=O)n3C)o1` was tested. Which inhibition did it give?
Answer: 10% (inactive)

Question: Which inhibition does the source give for `c1ccc2c(c1)nc(-c1ccncc1)n1nnnc21` here?
Answer: 11% (inactive)

Question: With `COC(=O)CN(c1nc(C)c(Cl)c(OC)n1)S(=O)(=O)c1ccc(C)cc1` as the compound, how does the inhibition read?
Answer: 0% (inactive)

Question: How did the inhibition turn out when `COc1ccccc1NC(=O)N(Cc1ccco1)Cc1cc2c(C)ccc(C)c2[nH]c1=O` was run?
Answer: 0% (inactive)

Question: For `O=C(CSc1nnc(Cn2nnc(-c3ccccc3)n2)n1-c1ccccc1)Nc1ccc(F)cc1`, which inhibition is on record?
Answer: 1% (inactive)

Question: Which inhibition does the source give for `O=C(O)c1cccc(NC(=O)C23CC4CC(C2)CC(n2cnc(Cl)n2)(C4)C3)c1` here?
Answer: 1% (inactive)

Question: Which inhibition does the source give for `Cc1c(C(=O)N2CCCC2)sc(NC(=O)c2cccs2)c1C#N` here?
Answer: 0% (inactive)

Question: How did the inhibition turn out when `O=C(CCCn1c(=O)c2sccc2n(Cc2cc(=O)n3ccccc3n2)c1=O)NCc1ccco1` was run?
Answer: 0% (inactive)

Question: How did the inhibition turn out when `CCN1CCCC1CN=Cc1c(O)n(-c2ccccc2)c(=O)c2ccccc12` (centres undefined) was run?
Answer: 0% (inactive)

Question: How did the inhibition turn out when `CCOC(=O)c1c(NC(=O)c2cccs2)sc2c1CCN(C(=O)OCC)C2` was run?
Answer: 0% (inactive)

Question: For `CCCOc1ccc(N2C(=O)CC(SCCN)C2=O)cc1` (centres undefined), which inhibition is on record?
Answer: 0% (inactive)

Question: How did the inhibition turn out when `Cc1cccc(N2C(=O)CC(Sc3nc(C)c4c(n3)CCCC4)C2=O)c1` (centres undefined) was run?
Answer: 0% (inactive)

Question: How did the inhibition turn out when `CC1(C)Cc2c(sc3c2C2=NCCN2C=N3)CS1` was run?
Answer: 3% (inactive)

Question: With `COc1cccc(/C=N/n2c(-c3ccco3)nc3ccccc3c2=O)c1` as the compound, how does the inhibition read?
Answer: 1% (inactive)
